Source: ChEMBL document CHEMBL4513146, “CO-ADD screening of Karazin Kharkiv National University (Ukraine) compounds”
Entries with a potency or affinity are not part of this list.

Legend:
Klebsiella pneumoniae = settings: Concentration 32 ug.mL-1;; ASSAY_TEST Inhibition of Bacterial Growth; detection method Absorption (OD600); MEDIA CAMHB; plate type 384well; NBS; CORNING #3640; time 18 hr
Candida albicans = settings: Concentration 32 ug.mL-1; ASSAY_TEST Inhibition of Fungal Growth; detection method Absorption (OD530)
Cryptococcus neoformans = settings: Concentration 32 ug.mL-1; ASSAY_TEST Inhibition of Fungal Growth; detection method Resazurin; Absorption (OD600-OD570); plate type 384well; NBS; CORNING #3640

SMILES	Inhibition (Klebsiella pneumoniae)	Inhibition (Candida albicans)	Inhibition (Cryptococcus neoformans)
CCCCOc1ccc(-c2cc3c4nnc(SCC(=O)Nc5cccc(C#N)c5)n4ccn3n2)cc1	-0.44%	7.68%	-23.71%
O=C(CSc1nnc2c(=O)n(-c3ccccc3)ccn12)Nc1ccc(F)cc1F	1.13%	1.82%	-4.59%
Cc1ccc(-c2ccc3nn(CC(=O)Nc4ccc(Br)cc4F)c(=O)n3n2)cc1	9.08%	3.52%	-13.83%
O=C(Cn1nc2c(Sc3cccc(F)c3)nccn2c1=O)Nc1cccc(C(F)(F)F)c1	14.77%	-0.63%	-9.77%
Cc1ccccc1CSc1nnc2c(=O)n(-c3ccc(F)cc3)ccn12	9.44%	1.51%	-10.33%
O=C(Cn1nc2c3sc(N4CCCC4)nc3ncn2c1=O)Nc1cccc(Br)c1	18.9%	3.98%	-10.95%
Cc1ccc(-n2ccn3c(=O)n(Cc4cccc(Cl)c4)nc3c2=O)cc1C	2.85%	1.08%	-13.91%
Cc1ccccc1Cn1nc2c(=O)n(-c3cccc(Cl)c3C)ccn2c1=O	2.06%	0.54%	-12.78%
CC(C)c1nnc2c(SCC(=O)Nc3ccc4c(c3)OCO4)nc3ccccc3n12	4.73%	-0.7%	-20.34%
COc1cccc(-n2ccn3c(SCC(=O)Nc4ccccc4F)nnc3c2=O)c1	7.91%	2.83%	-12.13%
